# How the values were obtained:
# [1] = system: Epidermal growth factor receptor (Homo sapiens), P00533 [L858R,T790M]; conditions: at 0.1 µM
# [2] = system: Epidermal growth factor receptor (Homo sapiens), P00533 [L858R,T790M]; conditions: at 1 µM
# [3] = target: Ephrin type-A receptor 2 (Homo sapiens) (UniProt P29317); conditions: at 0.1 µM
# [4] = target: Ephrin type-A receptor 2 (Homo sapiens) (UniProt P29317); conditions: at 1 µM
# [5] = target: Ephrin type-A receptor 3 (Homo sapiens) (UniProt P29320); conditions: at 0.1 µM
# [6] = target: Ephrin type-A receptor 3 (Homo sapiens) (UniProt P29320); conditions: at 1 µM
# [7] = target: Ephrin type-A receptor 4 (Homo sapiens) (UniProt P54764); conditions: at 0.1 µM
# [8] = target: Ephrin type-A receptor 4 (Homo sapiens) (UniProt P54764); conditions: at 1 µM
# [9] = target: Ephrin type-B receptor 2 (Homo sapiens) (UniProt P29323); conditions: at 0.1 µM
# [10] = target: Ephrin type-B receptor 2 (Homo sapiens) (UniProt P29323); conditions: at 1 µM
# [11] = target: Ephrin type-B receptor 3 (Homo sapiens) (UniProt P54753); conditions: at 0.1 µM
# [12] = target: Ephrin type-B receptor 3 (Homo sapiens) (UniProt P54753); conditions: at 1 µM
# [13] = target: Ephrin type-B receptor 4 (Homo sapiens) (UniProt P54760); conditions: at 0.1 µM
# [14] = target: Ephrin type-B receptor 4 (Homo sapiens) (UniProt P54760); conditions: at 1 µM
# [15] = target: Receptor tyrosine-protein kinase erbB-2 (Homo sapiens) (UniProt P04626); conditions: at 0.1 µM
# [16] = target: Receptor tyrosine-protein kinase erbB-2 (Homo sapiens) (UniProt P04626); conditions: at 1 µM
# [17] = target: Receptor tyrosine-protein kinase erbB-4 (Homo sapiens) (UniProt Q15303); conditions: at 0.1 µM
# [18] = target: Receptor tyrosine-protein kinase erbB-4 (Homo sapiens) (UniProt Q15303); conditions: at 1 µM
# [19] = target: Tyrosine-protein kinase Fer (Homo sapiens) (UniProt P16591); conditions: at 0.1 µM
# [20] = target: Tyrosine-protein kinase Fer (Homo sapiens) (UniProt P16591); conditions: at 1 µM
# [21] = target: Tyrosine-protein kinase Fes/Fps (Homo sapiens) (UniProt P07332); conditions: at 0.1 µM
# [22] = target: Tyrosine-protein kinase Fes/Fps (Homo sapiens) (UniProt P07332); conditions: at 1 µM
# [23] = target: Fibroblast growth factor receptor 1 (Homo sapiens) (UniProt P11362); conditions: at 0.1 µM
# [24] = target: Fibroblast growth factor receptor 1 (Homo sapiens) (UniProt P11362); conditions: at 1 µM
# [25] = target: Fibroblast growth factor receptor 2 (Homo sapiens) (UniProt P21802); conditions: at 0.1 µM
# [26] = target: Fibroblast growth factor receptor 2 (Homo sapiens) (UniProt P21802); conditions: at 1 µM
# [27] = target: Fibroblast growth factor receptor 3 (Homo sapiens) (UniProt P22607); conditions: at 0.1 µM
# [28] = target: Fibroblast growth factor receptor 3 (Homo sapiens) (UniProt P22607); conditions: at 1 µM
# [29] = target: Fibroblast growth factor receptor 4 (Homo sapiens) (UniProt P22455); conditions: at 0.1 µM
# [30] = target: Fibroblast growth factor receptor 4 (Homo sapiens) (UniProt P22455); conditions: at 1 µM
# [31] = target: Tyrosine-protein kinase Fgr (Homo sapiens) (UniProt P09769); conditions: at 0.1 µM
# [32] = target: Tyrosine-protein kinase Fgr (Homo sapiens) (UniProt P09769); conditions: at 1 µM
# [33] = target: Vascular endothelial growth factor receptor 1 (Homo sapiens) (UniProt P17948); conditions: at 0.1 µM
# [34] = target: Vascular endothelial growth factor receptor 1 (Homo sapiens) (UniProt P17948); conditions: at 1 µM
# [35] = target: Receptor-type tyrosine-protein kinase FLT3 (Homo sapiens) (UniProt P36888); conditions: at 0.1 µM
# [36] = target: Receptor-type tyrosine-protein kinase FLT3 (Homo sapiens) (UniProt P36888); conditions: at 1 µM
# [37] = system: Receptor-type tyrosine-protein kinase FLT3 (Homo sapiens), P36888 [D835Y]; conditions: at 0.1 µM
# [38] = target: Non-receptor tyrosine-protein kinase TYK2 (Homo sapiens) (UniProt P29597); conditions: at 1 µM;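 also: values are mean percent inhibition of TYK2 kinase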
# [39] = target: Tyrosine-protein kinase receptor TYRO3 (Homo sapiens) (UniProt Q06418); conditions: at 0.1 µM
# [40] = target: Tyrosine-protein kinase receptor TYRO3 (Homo sapiens) (UniProt Q06418); conditions: at 1 µM
# [41] = target: Tyrosine-protein kinase Yes (Homo sapiens) (UniProt P07947); conditions: at 0.1 µM
# [42] = target: Tyrosine-protein kinase Yes (Homo sapiens) (UniProt P07947); conditions: at 1 µM
# [43] = target: Tyrosine-protein kinase ZAP-70 (Homo sapiens) (UniProt P43403); conditions: at 0.1 µM
# [44] = target: Tyrosine-protein kinase ZAP-70 (Homo sapiens) (UniProt P43403); conditions: at 1 µM
# [45] = target: Serine/threonine-protein kinase B-raf (Homo sapiens) (UniProt P15056); conditions: at 0.1 µM
# [46] = target: Serine/threonine-protein kinase B-raf (Homo sapiens) (UniProt P15056); conditions: at 1 µM
# [47] = system: Serine/threonine-protein kinase B-raf (Homo sapiens), P15056 [V600E]; conditions: at 0.1 µM
# [48] = system: Serine/threonine-protein kinase B-raf (Homo sapiens), P15056 [V600E]; conditions: at 1 µM
# [49] = target: RAF proto-oncogene serine/threonine-protein kinase (Homo sapiens) (UniProt P04049); conditions: at 0.1 µM
# [50] = target: RAF proto-oncogene serine/threonine-protein kinase (Homo sapiens) (UniProt P04049); conditions: at 1 µM
# [51] = target: Interleukin-1 receptor-associated kinase 4 (Homo sapiens) (UniProt Q9NWZ3); conditions: at 0.1 µM
# [52] = target: Interleukin-1 receptor-associated kinase 4 (Homo sapiens) (UniProt Q9NWZ3); conditions: at 1 µM
# [53] = target: Leucine-rich repeat serine/threonine-protein kinase 2 (Homo sapiens) (UniProt Q5S007); conditions: at 0.1 µM
# [54] = target: Leucine-rich repeat serine/threonine-protein kinase 2 (Homo sapiens) (UniProt Q5S007); conditions: at 1 µM
# [55] = system: Leucine-rich repeat serine/threonine-protein kinase 2 (Homo sapiens), Q5S007 [G2019S]; conditions: at 0.1 µM
# [56] = system: Leucine-rich repeat serine/threonine-protein kinase 2 (Homo sapiens), Q5S007 [G2019S]; conditions: at 1 µM
# Chain of Ephrin type-A receptor 2 (Homo sapiens) (P29317 whole entry): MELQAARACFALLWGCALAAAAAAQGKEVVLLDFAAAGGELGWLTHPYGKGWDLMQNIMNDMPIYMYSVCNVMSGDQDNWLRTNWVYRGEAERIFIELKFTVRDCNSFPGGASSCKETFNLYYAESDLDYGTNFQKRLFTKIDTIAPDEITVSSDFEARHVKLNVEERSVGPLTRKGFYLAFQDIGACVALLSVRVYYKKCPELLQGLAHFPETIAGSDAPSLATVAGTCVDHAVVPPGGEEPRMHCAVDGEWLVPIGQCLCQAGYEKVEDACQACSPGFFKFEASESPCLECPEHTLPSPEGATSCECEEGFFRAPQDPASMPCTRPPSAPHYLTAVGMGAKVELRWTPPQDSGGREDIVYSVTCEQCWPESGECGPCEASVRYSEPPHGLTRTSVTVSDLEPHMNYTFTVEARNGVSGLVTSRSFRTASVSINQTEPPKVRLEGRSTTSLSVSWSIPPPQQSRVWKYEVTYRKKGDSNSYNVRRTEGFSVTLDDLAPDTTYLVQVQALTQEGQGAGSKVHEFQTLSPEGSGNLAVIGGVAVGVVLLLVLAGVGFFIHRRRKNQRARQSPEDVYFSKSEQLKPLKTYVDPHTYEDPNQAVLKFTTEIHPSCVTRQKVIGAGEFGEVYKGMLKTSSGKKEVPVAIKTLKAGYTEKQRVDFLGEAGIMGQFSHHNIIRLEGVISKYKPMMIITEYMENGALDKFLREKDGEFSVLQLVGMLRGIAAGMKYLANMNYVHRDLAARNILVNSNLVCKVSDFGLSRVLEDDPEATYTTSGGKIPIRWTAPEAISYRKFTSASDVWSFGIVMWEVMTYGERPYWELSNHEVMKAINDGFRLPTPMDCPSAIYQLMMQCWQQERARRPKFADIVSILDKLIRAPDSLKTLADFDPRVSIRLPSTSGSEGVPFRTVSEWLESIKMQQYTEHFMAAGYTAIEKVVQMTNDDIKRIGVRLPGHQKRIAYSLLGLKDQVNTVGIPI
# Chain of Fibroblast growth factor receptor 3 (Homo sapiens) (P22607 23-806 limits assumed): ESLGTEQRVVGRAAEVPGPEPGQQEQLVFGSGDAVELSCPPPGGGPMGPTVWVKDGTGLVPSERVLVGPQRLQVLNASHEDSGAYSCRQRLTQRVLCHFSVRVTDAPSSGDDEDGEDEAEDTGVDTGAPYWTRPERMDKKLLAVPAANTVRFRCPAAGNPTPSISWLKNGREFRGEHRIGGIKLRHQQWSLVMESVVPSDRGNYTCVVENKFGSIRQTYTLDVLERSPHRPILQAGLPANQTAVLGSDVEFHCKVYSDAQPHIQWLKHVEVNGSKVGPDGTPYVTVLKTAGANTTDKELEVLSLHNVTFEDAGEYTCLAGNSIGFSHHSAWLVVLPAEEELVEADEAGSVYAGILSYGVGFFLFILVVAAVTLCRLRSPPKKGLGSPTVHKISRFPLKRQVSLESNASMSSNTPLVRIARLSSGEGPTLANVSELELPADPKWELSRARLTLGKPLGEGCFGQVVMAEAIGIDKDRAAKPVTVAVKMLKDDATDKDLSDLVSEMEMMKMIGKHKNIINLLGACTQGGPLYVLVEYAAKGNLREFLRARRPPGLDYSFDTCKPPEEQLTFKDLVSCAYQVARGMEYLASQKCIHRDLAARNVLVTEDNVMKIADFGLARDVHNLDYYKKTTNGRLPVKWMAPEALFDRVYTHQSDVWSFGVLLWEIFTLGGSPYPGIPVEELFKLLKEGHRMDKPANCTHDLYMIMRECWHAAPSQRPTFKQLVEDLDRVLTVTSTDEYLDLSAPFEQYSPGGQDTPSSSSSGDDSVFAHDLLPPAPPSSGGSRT
# Chain of Ephrin type-B receptor 4 (Homo sapiens) (P54760 whole entry): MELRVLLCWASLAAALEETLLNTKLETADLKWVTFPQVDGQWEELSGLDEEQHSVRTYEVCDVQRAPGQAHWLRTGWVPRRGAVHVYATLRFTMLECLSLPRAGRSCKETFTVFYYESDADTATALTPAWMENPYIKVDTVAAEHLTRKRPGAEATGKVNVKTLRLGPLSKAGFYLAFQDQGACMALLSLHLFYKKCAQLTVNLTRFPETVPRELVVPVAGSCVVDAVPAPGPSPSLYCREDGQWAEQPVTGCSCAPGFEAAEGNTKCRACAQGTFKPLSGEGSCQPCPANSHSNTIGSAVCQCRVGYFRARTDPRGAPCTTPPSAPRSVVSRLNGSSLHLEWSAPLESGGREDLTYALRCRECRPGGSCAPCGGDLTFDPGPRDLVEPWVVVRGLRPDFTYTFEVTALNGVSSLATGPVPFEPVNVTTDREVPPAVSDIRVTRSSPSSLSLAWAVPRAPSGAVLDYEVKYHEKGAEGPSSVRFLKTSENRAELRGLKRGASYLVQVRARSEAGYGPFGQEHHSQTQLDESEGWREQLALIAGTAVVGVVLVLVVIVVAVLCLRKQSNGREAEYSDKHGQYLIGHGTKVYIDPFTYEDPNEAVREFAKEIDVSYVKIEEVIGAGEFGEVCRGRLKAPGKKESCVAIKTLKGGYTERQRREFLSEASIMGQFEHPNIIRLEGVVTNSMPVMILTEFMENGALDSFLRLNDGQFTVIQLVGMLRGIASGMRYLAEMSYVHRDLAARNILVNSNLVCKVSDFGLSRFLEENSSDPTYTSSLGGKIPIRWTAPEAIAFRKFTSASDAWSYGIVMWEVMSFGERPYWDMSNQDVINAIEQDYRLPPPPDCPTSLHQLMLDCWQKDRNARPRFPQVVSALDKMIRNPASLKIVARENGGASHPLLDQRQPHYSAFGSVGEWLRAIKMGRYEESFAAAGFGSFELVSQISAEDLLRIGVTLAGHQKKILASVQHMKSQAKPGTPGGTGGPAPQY
# Chain of Tyrosine-protein kinase Fer (Homo sapiens) (P16591 whole entry, looked up): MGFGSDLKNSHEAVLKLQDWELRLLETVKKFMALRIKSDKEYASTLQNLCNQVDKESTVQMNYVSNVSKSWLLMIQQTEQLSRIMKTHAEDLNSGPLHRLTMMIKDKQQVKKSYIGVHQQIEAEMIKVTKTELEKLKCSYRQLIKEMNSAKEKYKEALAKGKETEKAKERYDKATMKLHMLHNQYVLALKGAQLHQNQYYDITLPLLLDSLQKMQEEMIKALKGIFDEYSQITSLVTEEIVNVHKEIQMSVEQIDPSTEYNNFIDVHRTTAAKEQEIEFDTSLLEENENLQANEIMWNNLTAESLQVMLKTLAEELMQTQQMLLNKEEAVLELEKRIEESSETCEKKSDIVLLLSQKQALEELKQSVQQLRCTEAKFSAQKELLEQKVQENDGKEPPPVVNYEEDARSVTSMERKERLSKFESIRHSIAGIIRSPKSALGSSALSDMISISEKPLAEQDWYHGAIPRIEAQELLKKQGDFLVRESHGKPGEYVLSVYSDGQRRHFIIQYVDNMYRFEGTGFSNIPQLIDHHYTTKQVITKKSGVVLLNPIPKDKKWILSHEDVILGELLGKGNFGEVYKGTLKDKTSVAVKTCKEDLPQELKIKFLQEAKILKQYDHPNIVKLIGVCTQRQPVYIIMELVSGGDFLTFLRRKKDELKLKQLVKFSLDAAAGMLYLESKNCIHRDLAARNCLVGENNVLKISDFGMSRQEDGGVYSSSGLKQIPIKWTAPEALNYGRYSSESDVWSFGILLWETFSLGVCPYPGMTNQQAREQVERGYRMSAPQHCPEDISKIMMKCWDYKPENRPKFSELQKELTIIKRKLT
# Chain of Fibroblast growth factor receptor 1 (Homo sapiens) (P11362 22-822 limits assumed): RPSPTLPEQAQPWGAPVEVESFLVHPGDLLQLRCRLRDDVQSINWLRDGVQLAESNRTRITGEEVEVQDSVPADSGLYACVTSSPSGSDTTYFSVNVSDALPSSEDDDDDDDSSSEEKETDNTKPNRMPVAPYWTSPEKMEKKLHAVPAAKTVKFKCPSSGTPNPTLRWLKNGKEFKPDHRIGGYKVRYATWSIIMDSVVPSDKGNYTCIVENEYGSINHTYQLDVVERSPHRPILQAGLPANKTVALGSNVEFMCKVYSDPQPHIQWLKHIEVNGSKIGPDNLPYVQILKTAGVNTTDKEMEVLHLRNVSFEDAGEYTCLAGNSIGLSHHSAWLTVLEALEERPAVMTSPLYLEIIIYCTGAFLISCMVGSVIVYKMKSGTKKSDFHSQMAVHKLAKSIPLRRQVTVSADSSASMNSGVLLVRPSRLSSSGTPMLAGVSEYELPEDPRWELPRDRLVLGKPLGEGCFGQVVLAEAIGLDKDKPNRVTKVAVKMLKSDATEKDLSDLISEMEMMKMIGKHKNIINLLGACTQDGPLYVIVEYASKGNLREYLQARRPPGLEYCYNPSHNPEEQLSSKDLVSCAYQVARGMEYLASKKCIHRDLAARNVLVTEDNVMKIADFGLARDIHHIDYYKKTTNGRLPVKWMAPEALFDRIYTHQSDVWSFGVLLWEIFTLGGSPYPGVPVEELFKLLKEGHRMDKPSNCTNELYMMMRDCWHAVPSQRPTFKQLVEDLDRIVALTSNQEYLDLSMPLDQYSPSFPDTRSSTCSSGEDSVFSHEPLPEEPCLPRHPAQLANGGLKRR
# Chain of Tyrosine-protein kinase Fgr (Homo sapiens) (P09769 2-529 limits assumed): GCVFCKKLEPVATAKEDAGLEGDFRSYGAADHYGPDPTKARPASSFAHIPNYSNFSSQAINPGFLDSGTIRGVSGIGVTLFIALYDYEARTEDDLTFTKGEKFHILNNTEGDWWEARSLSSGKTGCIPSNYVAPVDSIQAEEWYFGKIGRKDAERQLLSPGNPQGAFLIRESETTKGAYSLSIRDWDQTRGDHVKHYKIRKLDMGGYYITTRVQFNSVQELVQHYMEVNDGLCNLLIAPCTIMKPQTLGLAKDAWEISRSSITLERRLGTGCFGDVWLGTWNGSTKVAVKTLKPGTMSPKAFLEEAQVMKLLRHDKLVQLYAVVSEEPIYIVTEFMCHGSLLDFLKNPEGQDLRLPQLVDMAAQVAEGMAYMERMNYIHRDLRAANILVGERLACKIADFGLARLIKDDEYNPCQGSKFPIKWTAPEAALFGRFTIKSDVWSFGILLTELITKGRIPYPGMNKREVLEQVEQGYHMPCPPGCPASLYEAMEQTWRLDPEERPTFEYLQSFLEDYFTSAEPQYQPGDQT
smiles,measurement,setting,value
CNC(=O)Oc1cc(C)c(/C=C/c2cncc(C(=O)NC)c2)c(C)c1,inhibition,[1],-1.98%
same,inhibition,[2],-0.11%
same,inhibition,[3],12%
same,inhibition,[4],49.6%
same,inhibition,[5],7.72%
same,inhibition,[6],17.6%
same,inhibition,[7],17.7%
same,inhibition,[8],61.4%
same,inhibition,[9],12.4%
same,inhibition,[10],52.8%
same,inhibition,[11],5.12%
same,inhibition,[12],6.12%
same,inhibition,[13],9.51%
same,inhibition,[14],49.7%
same,inhibition,[15],0.63%
same,inhibition,[16],-1.51%
same,inhibition,[17],7.57%
same,inhibition,[18],13.2%
same,inhibition,[19],0.78%
same,inhibition,[20],3.53%
same,inhibition,[21],5.18%
same,inhibition,[22],7.85%
same,inhibition,[23],3.22%
same,inhibition,[24],0.63%
same,inhibition,[25],0.21%
same,inhibition,[26],10.2%
same,inhibition,[27],2.97%
same,inhibition,[28],2.24%
same,inhibition,[29],-0.84%
same,inhibition,[30],0.6%
same,inhibition,[31],3.83%
same,inhibition,[32],24.6%
same,inhibition,[33],0.98%
same,inhibition,[34],4.03%
same,inhibition,[35],1.57%
same,inhibition,[36],1.37%
same,inhibition,[37],0.68%
same,inhibition,[38],-0.46%
same,inhibition,[39],1.9%
same,inhibition,[40],5.43%
same,inhibition,[41],4.32%
same,inhibition,[42],23.4%
same,inhibition,[43],2%
same,inhibition,[44],-0.7%
same,inhibition,[45],4.75%
same,inhibition,[46],9.98%
same,inhibition,[47],4.23%
same,inhibition,[48],8.52%
same,inhibition,[49],-2.42%
same,inhibition,[50],1.27%
same,inhibition,[51],-1.38%
same,inhibition,[52],1.67%
same,inhibition,[53],7.04%
same,inhibition,[54],10.5%
same,inhibition,[55],5.2%
same,inhibition,[56],18.7%

# — ChEMBL document CHEMBL1961873, “Compounds: GSK PKIS; Assays: Nanosyn kinase panel” (2012)
